From PubChem BioAssay
Only some compounds are listed: those with a hit (about 2.2% of all), similar ones and a draw of the others.
CRFBP-R2 block: blocks CRF-induced signaling of the CRF-BP/CRF-R2 complex; HEK293 CRF-R2/CRF-BP, CRF-induced calcium fluorescence; inhibition, % at 11.8 µM; 350,000 tested, 0.59% active; AID 588475;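 active = inhibition of the ligand-induced calcium signal above about 50% at the single tested concentration, limit read from the data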
cardiac RTF act: cardiac RTF calcium sensitization. 340,000 tested, 0.24% active. IANBD-labeled TnC RTF fluorescence at EC20 calcium; 0% EC20 calcium, 100% full calcium. activation, % at 7.2 µM;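 active = activation above the mean over all tested compounds plus 3 SD, cut at about 30% in these data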;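 note: rise in fluorescence read as greater calcium sensitivity of cardiac thin filaments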
Cardiac RTF inh: cardiac RTF calcium desensitization; IANBD-labeled cardiac RTF, Ca2+ fluorescence; inhibition, % at 7.15 µM; 340,000 tested, 0.12% active; AID 493244;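 active = inhibition above the mean inhibition of all tested compounds plus 3 SD, cut at about 17% in these data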;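 note: assay run at fixed EC70 calcium of 1.6 mM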
Myeloid diff 2: compounds promoting myeloid differentiation. AID 624256. calls only at 10 µM. 360,000 tested, 1% active. ER-HoxA9 myeloid progenitors, lysozyme-GFP differentiation, flow cytometry;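 active = normalized GFP-positive differentiation at or above the plate's own cutoff, the solvent-only control mean plus 3 SD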;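 note: cells exposed to compound for four days before flow analysis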
CRFBP-R2 agonist: agonists of human CRF-binding protein/CRF-R2 receptor complex | 350,000 tested, 0.46% active | activation, % at 13.2 µM | AID 588473 | HEK293 CRF-R2/CRF-BP, calcium dye fluorescence (FLIPR); percent of saturating CRF peptide response;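 active = activation of at least 50%, plus an integration ratio under a set limit after plate pattern correction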;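 note: plate controls were neutral control wells without compound for no effect and CRF at EC100 for full effect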
Starred values were filed as active, the others as inactive; i = inactive; · = no result given; + = active, no number.

SMILES	CRFBP-R2 block	cardiac RTF act	Cardiac RTF inh	Myeloid diff 2	CRFBP-R2 agonist
COc1ccc(-c2ccc(CN3C(CC(C)C)C(=O)N(Cc4cn(CC5CCCCC5)nn4)CCS3(=O)=O)cc2)cc1OC (stereo not drawn)	20	·	·	i	0
COc1ccc2c(ccc[n+]2CC(=O)c2ccc(C)cc2)c1	-2	1	-2	i	4
Cc1ccc(C(=O)NCCCn2ccnc2)cc1C	-4	·	·	i	-3
CS(=O)(=O)C1=NSC2=NC(=O)/C(=C\c3cccn3-c3ccc(Cl)cc3)C(=N)N21	57*	1	-6	i	4
O=C(CSc1nc2ccsc2c(=O)n1NC(=O)c1ccccc1)NCc1ccco1	3	-7	1	i	1
C#CCOCCOCCOCCNc1nc(N2CCN(C(=O)[C@H]([C@@H](C)CC)n3cc(CCCCN)nn3)CC2)nc(N2CCN(C(=O)[C@H](CCCCN)n3cc(CC(C)O)nn3)CC2)n1 (stereo partly drawn)	1	4	-4	+	-1
COc1ccc(-c2ccc(CN3C(C)C(=O)N(Cc4cn(Cc5ccco5)nn4)CCS3(=O)=O)cc2)cc1 (stereo not drawn)	69*	·	·	i	-2
O=C(c1cccc(Cl)c1)N1CCCC(C(=O)N2CCN(c3ccccc3)CC2)C1 (stereo not drawn)	-8	-4	4	i	-1
N#Cc1cnn2c(-c3ccc(Cl)cc3Cl)ccnc12	3	·	·	i	21
O=[N+]([O-])c1ccc(CSc2nnc(Cc3ccccc3)n2-c2ccc(F)cc2)cc1	19	4	-1	+	-2
Cc1ccccc1OCCCn1c(=O)sc2ccccc21	-3	2	-2	i	1
Nc1ccc2c(O)cc(S(=O)(=O)O)cc2c1	25	58*	-63	i	-1
Cc1ccc(S(=O)(=O)NC2CCC(C(=O)O)CC2)cc1 (stereo not drawn)	8	5	-7	+	2
O=C(Nc1nc(-c2ccccc2)cs1)c1ccc2c(c1)S(=O)(=O)c1ccccc1C2=O	86*	1	0	i	0
CCNC(=S)Nc1cccc(F)c1C	-10	·	·	i	0
CC1(C)C2CC[C@]3(C)C(CC=C4[C@@H]5C[C@@](C)(CO)[C@@H]6C[C@@]5(CC[C@]43C)C(=O)O6)[C@@]2(C)CC[C@@H]1O (stereo partly drawn)	-13	·	·	·	-2
N#C/C(C(N)=O)=c1/ccc2c(c1)N1C3=C(CCCC3)CC3CCCCC31N=2 (stereo not drawn)	23	·	·	·	-4
N#C/C=C1/NC(=O)c2ccccc2S1	-4	4	2	+	6
CCOc1ccc(N=C2NC(=O)S/C2=C\c2ccc(N(C)C)cc2)cc1	-19	17	-35	+	21
NC(=O)COC(=O)c1ccc(-c2ccc(O)cc2)cc1	80*	-3	-6	i	1
COc1ccc(CCC(=O)NC2CCC(C)CC2)cc1 (stereo not drawn)	-6	-6	2	+	1
O=C(Nc1cccc(Br)c1)c1ccc2c(c1)SC1=NS(=O)(=O)CCN12	4	-5	3	i	-2
c1cc2nc(C34CC5CC(CC(C5)C3)C4)[nH]c2cn1	7	-8	-6	+	0
NC(=O)CC(NC(=O)c1ccccc1)c1ccc(NCCc2ccc(F)cc2)c([N+](=O)[O-])c1 (stereo not drawn)	4	1	-10	i	-1
CCOC(=O)C1=C(COC(=O)c2ccccc2OC(F)F)NC(=O)NC1C (stereo not drawn)	-9	-1	-32	i	-1
SMILES	CRFBP-R2 block	cardiac RTF act	Cardiac RTF inh	Myeloid diff 2	CRFBP-R2 agonist
COc1ccc(OCC(=O)Nc2ccc(N3CCN(C(=O)c4ccccc4C)CC3)cc2)cc1	-2	5	-2	+	-2
C=CCOc1ccc(/C=C2\SC(=S)N(NS(=O)(=O)c3ccc(C)cc3)C2=O)cc1	42	-11	-6	i	0
COc1ccc(-c2cn3cc(C(F)(F)F)cc(Cl)c3n2)cc1	-12	-3	14	+	-1
Cc1cc(/C=C2\SC(=S)N(Cc3ccco3)C2=O)c(C)n1-c1cccnc1	-36	89*	-86	+	55*
C=CCOc1nc2c(c(=O)n(Cc3ccc(Cl)c(Cl)c3)c(=O)n2C)n1C	51*	2	-1	i	-2
Cc1c(C(=O)OC/C(O)=C(\C#N)c2nc3ccccc3[nH]2)oc2ccc(Br)cc12	5	-3	-3	i	1
